In ChEMBL document CHEMBL3988442, “University of Dundee, Small-Polar-MMV Screening Library” (2021):
For some of these results: Entries with a potency or affinity are not part of this list.

Key:
Design in all cases: scale not given: direction of the effect not stated beside the values
[1] = molecular target: Protein translocase subunit SecA (Escherichia coli (strain K12)) (UniProt P10408); assay: Assay to Identify E. coli SecA ATPase Inhibitors; assay type: functional; details: 30 µM
[2] = molecular target: T1, Ubiquitin-activating enzyme e1, putative (Leishmania donovani (strain BPK282A1)) (UniProt E9BSI1); assay: Leishmania donovani Ubiquitin Activating Enzyme (LdE1); assay type: functional; details: 30 µM
T1 sequence (whole entry): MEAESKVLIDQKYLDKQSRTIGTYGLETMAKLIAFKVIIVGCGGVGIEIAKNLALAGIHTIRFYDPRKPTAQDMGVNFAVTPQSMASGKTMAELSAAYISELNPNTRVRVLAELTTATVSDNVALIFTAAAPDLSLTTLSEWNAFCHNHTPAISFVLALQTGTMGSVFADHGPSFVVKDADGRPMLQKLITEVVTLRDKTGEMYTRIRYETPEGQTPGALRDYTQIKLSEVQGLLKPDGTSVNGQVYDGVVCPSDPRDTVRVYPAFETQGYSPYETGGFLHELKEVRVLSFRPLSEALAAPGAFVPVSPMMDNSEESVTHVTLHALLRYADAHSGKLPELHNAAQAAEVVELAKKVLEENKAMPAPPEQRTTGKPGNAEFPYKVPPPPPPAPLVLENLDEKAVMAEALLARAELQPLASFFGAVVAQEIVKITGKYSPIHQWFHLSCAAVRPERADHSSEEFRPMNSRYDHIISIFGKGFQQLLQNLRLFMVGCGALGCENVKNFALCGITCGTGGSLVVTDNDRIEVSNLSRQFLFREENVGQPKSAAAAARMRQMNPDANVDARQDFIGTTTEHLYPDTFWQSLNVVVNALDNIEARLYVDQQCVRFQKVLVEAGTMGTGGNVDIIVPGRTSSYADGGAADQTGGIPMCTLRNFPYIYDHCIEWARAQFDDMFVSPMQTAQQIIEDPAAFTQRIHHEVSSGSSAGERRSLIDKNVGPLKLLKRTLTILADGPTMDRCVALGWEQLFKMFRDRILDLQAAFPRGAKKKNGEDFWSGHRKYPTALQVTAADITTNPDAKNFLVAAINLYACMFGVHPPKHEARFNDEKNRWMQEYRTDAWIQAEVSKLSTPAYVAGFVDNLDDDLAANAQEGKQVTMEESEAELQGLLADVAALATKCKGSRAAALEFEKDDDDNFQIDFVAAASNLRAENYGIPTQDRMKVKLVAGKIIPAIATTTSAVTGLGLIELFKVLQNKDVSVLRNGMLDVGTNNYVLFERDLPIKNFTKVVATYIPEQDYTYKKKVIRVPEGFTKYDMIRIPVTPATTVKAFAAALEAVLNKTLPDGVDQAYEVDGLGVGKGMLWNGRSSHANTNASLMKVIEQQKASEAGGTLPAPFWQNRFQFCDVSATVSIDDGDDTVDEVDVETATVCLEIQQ

[3] = molecular target: AMP-activated protein kinase, AMPK (Homo sapiens) (UniProt P54646+O43741+P54619+Q9UGJ0+Q9Y478+Q13131+Q9UGI9); assay: AMP-dependent Kinase enzyme assay. An in vitro enzyme assay that detects ADP turnover that is directly proportional to AMPK activity. This uses naive AMPK that is activated during the assay with MK-8722; assay type: functional; details: 30 µM
[4] = molecular target: Sialic acid-binding Ig-like lectin 9 (Homo sapiens) (UniProt Q9Y336); assay: Hs-Siglec9 ALPHAscreen SOP 20170721; details: 10 µM
Trypanosoma cruzi = assay: Trypanosoma cruzi phosphomannomutase and mannose-1-phosphate guanylyltransferase assay; assay type: functional; details: 10 µM
[5] = molecular target: T2, Arginase-2, mitochondrial (Homo sapiens) (UniProt P78540); assay: in vitro enzyme assay to detect the production of urea directly proportional to the activity of Arginase II; assay type: functional; details: 33.3 µM; note: in the data most compounds retested in dose-response had high values
T2 sequence (whole entry): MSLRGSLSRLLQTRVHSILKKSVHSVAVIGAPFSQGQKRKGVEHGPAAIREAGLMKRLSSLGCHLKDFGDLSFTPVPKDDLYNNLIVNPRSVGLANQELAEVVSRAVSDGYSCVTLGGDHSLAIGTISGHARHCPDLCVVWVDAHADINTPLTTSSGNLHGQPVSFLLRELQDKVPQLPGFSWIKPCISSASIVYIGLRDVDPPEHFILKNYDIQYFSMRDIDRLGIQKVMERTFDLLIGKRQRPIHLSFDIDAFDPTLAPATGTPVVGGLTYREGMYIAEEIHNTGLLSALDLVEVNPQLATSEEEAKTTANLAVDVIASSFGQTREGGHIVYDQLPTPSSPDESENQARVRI

[6] = molecular target: T3, Proteasome subunit beta (Trypanosoma cruzi) (UniProt O96673); assay: Trypanosoma cruzi proteasome chymotrypsin-like activity (TcProtChymo) assay.; note: in the data most compounds retested in dose-response had high values; assay type: functional; details: 9.37 µM
T3 sequence (whole entry): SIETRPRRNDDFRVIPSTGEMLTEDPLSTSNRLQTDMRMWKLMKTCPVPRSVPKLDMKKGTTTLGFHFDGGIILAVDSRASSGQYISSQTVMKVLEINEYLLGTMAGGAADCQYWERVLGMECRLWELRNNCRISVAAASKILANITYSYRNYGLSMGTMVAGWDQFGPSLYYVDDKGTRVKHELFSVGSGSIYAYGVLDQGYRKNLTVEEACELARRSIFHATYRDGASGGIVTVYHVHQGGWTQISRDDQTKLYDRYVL

Homo sapiens = species: Homo sapiens; assay: To identify inhibition of the IFN signalling (Jak-Stat) pathway via expression of an eGFP reporter gene under the control of an IFN-stimulated response element (ISRE) containing MxA promoter.; assay type: functional; details: 30 µM
[7] = molecular target: T4, Tyrosyl-tRNA synthetase, putative (Trypanosoma cruzi (strain CL Brener)) (UniProt Q4DSP6); assay: Trypanosoma cruzi tyrosyl tRNA synthetase (TcYRS) _High Tyrosine SOP; assay type: functional; details: 30 µM; note: in the data most compounds retested in dose-response had high values
T4 sequence (whole entry): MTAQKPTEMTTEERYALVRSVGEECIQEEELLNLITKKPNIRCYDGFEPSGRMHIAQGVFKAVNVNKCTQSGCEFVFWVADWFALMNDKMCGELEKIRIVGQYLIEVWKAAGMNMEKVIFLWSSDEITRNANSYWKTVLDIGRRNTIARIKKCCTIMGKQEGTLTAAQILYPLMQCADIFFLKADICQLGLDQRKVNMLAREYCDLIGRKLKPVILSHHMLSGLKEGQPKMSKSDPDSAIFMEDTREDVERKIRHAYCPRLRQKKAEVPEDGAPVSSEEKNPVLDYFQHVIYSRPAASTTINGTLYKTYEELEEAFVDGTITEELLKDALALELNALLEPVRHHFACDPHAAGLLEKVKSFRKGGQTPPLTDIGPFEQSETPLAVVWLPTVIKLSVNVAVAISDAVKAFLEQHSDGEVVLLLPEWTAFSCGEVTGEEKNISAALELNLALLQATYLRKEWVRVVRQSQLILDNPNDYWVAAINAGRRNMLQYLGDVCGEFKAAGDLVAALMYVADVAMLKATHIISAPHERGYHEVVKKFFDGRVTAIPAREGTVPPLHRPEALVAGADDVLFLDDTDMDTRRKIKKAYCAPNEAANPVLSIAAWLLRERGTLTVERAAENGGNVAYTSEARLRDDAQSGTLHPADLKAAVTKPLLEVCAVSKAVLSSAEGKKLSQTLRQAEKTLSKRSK

[8] = molecular target: T4, Tyrosyl-tRNA synthetase, putative (Trypanosoma cruzi (strain CL Brener)); assay: Trypanosoma cruzi tyrosyl tRNA synthetase (TcYRS) SOP; assay type: functional; details: 30 µM
[9] = molecular target: Chromo domain-containing protein 1 (Saccharomyces cerevisiae (strain ATCC 204508 / S288c) (Baker's yeast)) (UniProt P32657); assay: ScCHD-1 Enzyme Inhibition Assay; assay type: functional; details: 30 µM; note: in the data most compounds retested in dose-response had high values
Chromo domain-containing protein 1 (Saccharomyces cerevisiae (strain ATCC 204508 / S288c) (Baker's yeast)), sequence (P32657 whole entry, the tested form may be a part): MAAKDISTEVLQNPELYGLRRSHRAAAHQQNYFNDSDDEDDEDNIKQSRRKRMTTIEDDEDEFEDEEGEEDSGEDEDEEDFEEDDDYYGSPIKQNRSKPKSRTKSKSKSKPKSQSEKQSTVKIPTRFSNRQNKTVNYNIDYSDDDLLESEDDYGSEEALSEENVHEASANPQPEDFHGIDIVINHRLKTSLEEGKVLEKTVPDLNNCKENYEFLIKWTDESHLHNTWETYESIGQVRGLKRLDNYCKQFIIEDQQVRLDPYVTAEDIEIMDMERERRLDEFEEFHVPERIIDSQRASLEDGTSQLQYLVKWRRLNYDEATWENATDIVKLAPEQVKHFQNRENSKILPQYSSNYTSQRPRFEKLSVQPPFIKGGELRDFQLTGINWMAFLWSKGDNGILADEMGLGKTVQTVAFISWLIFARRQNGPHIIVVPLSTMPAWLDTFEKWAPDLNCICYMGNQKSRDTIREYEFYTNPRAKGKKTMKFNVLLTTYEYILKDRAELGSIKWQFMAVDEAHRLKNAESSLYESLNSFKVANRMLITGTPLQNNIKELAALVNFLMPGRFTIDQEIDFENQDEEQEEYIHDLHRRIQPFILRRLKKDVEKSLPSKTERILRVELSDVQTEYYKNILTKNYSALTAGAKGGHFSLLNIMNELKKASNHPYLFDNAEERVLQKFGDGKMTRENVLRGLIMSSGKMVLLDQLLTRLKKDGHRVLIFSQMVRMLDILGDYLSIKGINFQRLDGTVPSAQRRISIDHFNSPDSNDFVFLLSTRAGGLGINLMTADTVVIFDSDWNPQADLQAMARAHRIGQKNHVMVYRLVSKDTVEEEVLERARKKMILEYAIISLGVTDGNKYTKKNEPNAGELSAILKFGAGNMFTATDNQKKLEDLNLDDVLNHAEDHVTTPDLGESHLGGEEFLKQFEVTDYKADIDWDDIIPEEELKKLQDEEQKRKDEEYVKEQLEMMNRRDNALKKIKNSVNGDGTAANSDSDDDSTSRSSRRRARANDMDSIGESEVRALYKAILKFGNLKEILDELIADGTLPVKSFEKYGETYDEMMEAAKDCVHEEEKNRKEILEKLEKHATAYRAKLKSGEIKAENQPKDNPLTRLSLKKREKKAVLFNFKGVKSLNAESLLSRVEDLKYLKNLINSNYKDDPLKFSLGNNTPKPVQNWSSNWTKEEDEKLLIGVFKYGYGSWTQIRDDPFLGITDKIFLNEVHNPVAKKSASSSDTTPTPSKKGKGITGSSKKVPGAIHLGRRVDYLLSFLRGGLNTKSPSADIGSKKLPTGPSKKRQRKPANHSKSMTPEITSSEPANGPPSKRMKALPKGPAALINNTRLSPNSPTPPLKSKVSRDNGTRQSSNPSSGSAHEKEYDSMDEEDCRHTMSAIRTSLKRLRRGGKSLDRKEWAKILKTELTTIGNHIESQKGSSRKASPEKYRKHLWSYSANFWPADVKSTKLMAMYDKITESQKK

Sialic acid-binding Ig-like lectin 9 (Homo sapiens), sequence (Q9Y336 whole entry): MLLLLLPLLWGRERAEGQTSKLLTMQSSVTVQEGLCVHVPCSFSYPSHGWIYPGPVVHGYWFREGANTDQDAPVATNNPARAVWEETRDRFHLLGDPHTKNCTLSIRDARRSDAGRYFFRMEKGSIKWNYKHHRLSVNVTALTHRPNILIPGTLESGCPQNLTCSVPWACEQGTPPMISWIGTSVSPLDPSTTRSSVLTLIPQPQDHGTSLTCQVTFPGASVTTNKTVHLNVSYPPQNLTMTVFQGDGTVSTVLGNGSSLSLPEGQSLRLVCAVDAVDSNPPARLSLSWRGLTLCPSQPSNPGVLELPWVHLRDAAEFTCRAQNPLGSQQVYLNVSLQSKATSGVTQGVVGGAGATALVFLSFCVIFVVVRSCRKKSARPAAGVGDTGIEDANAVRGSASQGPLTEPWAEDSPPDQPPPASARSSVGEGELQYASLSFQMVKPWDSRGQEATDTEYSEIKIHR
Protein translocase subunit SecA (Escherichia coli (strain K12)), sequence (P10408 whole entry): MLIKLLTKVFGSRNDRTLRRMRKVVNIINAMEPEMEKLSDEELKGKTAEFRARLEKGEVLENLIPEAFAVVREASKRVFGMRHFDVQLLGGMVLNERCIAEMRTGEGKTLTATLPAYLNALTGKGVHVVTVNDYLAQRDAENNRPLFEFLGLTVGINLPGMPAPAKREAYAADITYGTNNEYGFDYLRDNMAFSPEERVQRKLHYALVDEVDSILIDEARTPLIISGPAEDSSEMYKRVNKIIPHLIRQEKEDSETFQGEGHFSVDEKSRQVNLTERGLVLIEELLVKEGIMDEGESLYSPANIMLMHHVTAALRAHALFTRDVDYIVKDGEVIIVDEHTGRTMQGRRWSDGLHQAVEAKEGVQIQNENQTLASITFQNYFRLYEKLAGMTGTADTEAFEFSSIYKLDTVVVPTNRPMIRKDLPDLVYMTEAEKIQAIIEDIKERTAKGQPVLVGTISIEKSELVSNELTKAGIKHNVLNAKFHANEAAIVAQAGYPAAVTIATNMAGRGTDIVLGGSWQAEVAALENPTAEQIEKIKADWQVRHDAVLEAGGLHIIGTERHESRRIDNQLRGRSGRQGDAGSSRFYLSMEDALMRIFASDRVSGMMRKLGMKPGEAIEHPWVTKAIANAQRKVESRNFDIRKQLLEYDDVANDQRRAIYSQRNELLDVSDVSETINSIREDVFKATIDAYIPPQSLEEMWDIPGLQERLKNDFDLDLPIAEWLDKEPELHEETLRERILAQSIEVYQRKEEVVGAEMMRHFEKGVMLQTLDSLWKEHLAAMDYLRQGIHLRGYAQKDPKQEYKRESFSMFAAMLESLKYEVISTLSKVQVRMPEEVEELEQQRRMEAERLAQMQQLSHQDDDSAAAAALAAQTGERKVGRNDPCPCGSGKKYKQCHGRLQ

Row | SMILES | Percent Effect [1] | Percent Effect [2] | Percent Effect [3] | Percent Effect [4] | Percent Effect (Trypanosoma cruzi) | Percent Effect [5] | Percent Effect [6] | Percent Effect (Homo sapiens) | Percent Effect [7] | Percent Effect [8] | Percent Effect [9]
1 | CCOCC(=O)N1C[C@@H](NC(C)=O)[C@H](c2ccc(OC)cc2)C1 | -0.132% | 5.33% | -8.83% | 9.11% | 2.63% | 18.8% | 15.2% | 14.1% | 7.1% | 18.5% | -1.7%
2 | COc1ccc(C(=O)N2CCCC(CNS(C)(=O)=O)C2)cc1F (stereo not given) | -4.66% | 8.11% | -5.72% | 6.16% | -3.3% | 2.4% | 0.18% | 6.39% | 5.42% | 16.1% | -6.29%
3 | COc1ccccc1OC1(C(=O)O)CCN(c2nccnc2C)CC1 | -2.61% | 5.48% | -1.61% | 9.27% | 1.19% | -5.19% | 9.16% | -8.06% | 5.21% | 23.5% | -6.84%
4 | Cc1nc(CN2CCN(C(=O)c3sccc3C3CC3)CC2)cs1 | -2.84% | 0% | 8.03% | 9.39% | -0.49% | 3.16% | 3.48% | -10.3% | -2.86% | -2.35% | -13.7%
5 | CC(C)c1nc2c(n1C)CCN(Cc1nc(-c3ccsc3)no1)C2 | -1.67% | -24.3% | -9.21% | 0.639% | 7.71% | -1.29% | 10.1% | 1.59% | 9.9% | 25.6% | -0.805%
6 | O=C(NCc1cccs1)C1CN(C(=O)c2cccs2)CC12CCOCC2 (stereo not given) | -3.46% | 8% | 5.07% | 1.33% | 0.193% | -43.5% | 14.4% | -4.96% | 2.08% | -312% | -2.49%
7 | CC1CCCN(C(=O)c2csc(S(N)(=O)=O)c2)CC1 (stereo not given) | -6.52% | 2.7% | 1.27% | -1.52% | -6.75% | 0.248% | -0.944% | -3.67% | 4.3% | 6.17% | -0.416%
8 | CCOc1ccc(NC(=O)c2cnc(N3CCCC3)nc2C)cc1 | -4.12% | 5.2% | -3.01% | -0.674% | 1.48% | 3.23% | 5.22% | 11.8% | 4.23% | 16.7% | -8.66%
9 | CC(=O)Nc1nc(CN2CCCC2c2cnn(C)c2)cs1 (stereo not given) | -7.62% | 20.2% | -9.48% | 17.6% | 9.54% | -6.46% | 6.31% | -5.41% | 7.39% | 21.5% | -5.9%
10 | CNC(=O)[C@@]12CCCN(c3ncccn3)[C@@H]1CN(C(=O)NC(C)C)C2 | -0.175% | 20.8% | 3.44% | -13.2% | -0.296% | 1.94% | 16.5% | 12.8% | -6.35% | 14.1% | -12.4%
11 | CCN(CC1CCOC1)C(=O)c1cccnc1N1CCOCC1 (stereo not given) | -2.22% | 5.26% | -1.45% | 12.7% | 6.07% | -1.8% | -1.95% | -1.93% | 4.43% | 6.17% | 2.96%
12 | COc1ccc(CN(C)[C@@H]2CN(C(=O)c3cccs3)C[C@H]2O)cc1 | -3.27% | 6.76% | 10.4% | 2.59% | -6.13% | -2.09% | 10.6% | 15.6% | 5.38% | 9.09% | -9%
13 | O=C(NCCc1ccccn1)NC1CCN(c2ncccn2)CC1 | -2.63% | 16.4% | 1.28% | 3.94% | -1.59% | 2% | 12.9% | -1.99% | 9.38% | 23.5% | -4.07%
14 | Cc1ccc(CNC(=O)CN2CCN(CC(O)c3ccco3)CC2)cc1 (stereo not given) | -2.27% | 20.8% | -4.52% | -0.747% | 0.0986% | -1.94% | 9.4% | 7.63% | 4.23% | 24.4% | -10.3%
15 | CCn1cnnc1CNC(=O)NCC(c1cccs1)N1CCCC1 (stereo not given) | -2.72% | 18.2% | 0.236% | 9.73% | 2.43% | -1.42% | 8.11% | 10.8% | 5.83% | 19.5% | -6.68%
16 | Cc1ncsc1-c1nnc(C2CCN(Cc3ccc(F)cc3)CC2)o1 | -0.551% | -4.05% | 20% | -0.16% | 1.19% | -0.696% | 1.25% | -6.87% | 0% | -6.49% | -19.5%
17 | O=C(C1CCOCC1)N1CCO[C@H]2[C@@H](OCc3ccncc3)CC[C@@H]21 | -7.25% | 16.2% | -5.41% | 21.1% | 4.1% | 1.67% | 6.17% | 32.4% | 2.97% | 13.4% | -6.34%
18 | COc1cc(CN2CCN(c3cccc(OC)c3)C(=O)C2)cc(OC)c1 | -1.99% | 1.39% | -1.82% | -5.46% | -5.34% | -4.42% | 10.9% | -15.2% | 2.1% | 2.56% | -2.05%
19 | Cc1noc([C@@]23CCO[C@@H]2CCN(C(=O)C2CCOCC2)C3)n1 | -0.432% | 10.7% | 2.61% | -3.48% | -1.54% | -51.8% | 13.2% | -1.95% | 7.29% | 20% | -7.84%
20 | Cn1cnc2c1CCN(Cc1nc(-c3ccsc3)no1)C2 | -6.98% | 18.9% | -7.09% | 15.8% | 10.7% | -3.14% | 5.57% | 2.25% | 7.92% | 25.6% | -9.67%
